# Assay outcomes as filed in PubChem BioAssay.
# mHTT CaM bind: mutant huntingtin-calmodulin interaction inhibitors – biochemical, AlphaScreen, primary screen; AID 1671202, 2021; actives 3.6% (n = 190,000); AlphaScreen His-mHTT/GST-CaM binding, luminescence; inhibition, % at 15 µM
# Pf apPOL inh: Pf-apPOL inhibitors, biochemical, fluorescence | Plasmodium falciparum apicoplast DNA polymerase (apPOL) | Recombinant Pf-apPOL, molecular beacon fluorescence, 1.5 h | inhibition, % at 10 µM | actives 0.25% (n = 210,000) | AID 1794808, 2022
# Hits are given with their value; . = inactive; / = not tested or not shown. In the library only some 3.6% were active in any assay of this set; here they are far more common. Cut-off read from the data, not from the text of the source: active = inhibition above about 50%; inactive = the rest.
SMILES,mHTT CaM bind,Pf apPOL inh
COc1ccc(C2CC(=O)C3=C(C2)Nc2ccccc2NC3c2ccc(Cl)cc2)cc1OC (centres undefined),.,.
CC1=C/C(=C/c2ccc(-c3ccc([N+](=O)[O-])cc3)o2)C(=O)O1,.,.
COc1cccc(/C=C2\Cc3ccccc3C2=O)c1OC,.,.
CC(C)CNC(=O)N1CCCC1c1cc(C(C)C)on1 (centres undefined),.,.
COc1ccc(/C=C/c2ccc3c(Cl)ccc(O)c3n2)cc1,79.0,.
O=C(NCc1ccc2c(c1)OCO2)C1CCN(c2cncnc2N2CCCC2)CC1,.,.
O=C(CN1C(=O)C(c2ccccc2)=NC12CCCCCC2)Nc1cccc(F)c1,52,.
NNc1nnc2c(n1)[nH]c1ccc(Br)cc12,67,.
Cc1ccccc1CS(=O)(=O)CCC(=O)N1CCc2ccccc2C1,.,.
O=C(CSc1nnc(-c2ccco2)c(-c2ccco2)n1)Nc1ccccc1[N+](=O)[O-],74,.
Cc1cccc(-c2cc3n(n2)CCCN(C(=O)COc2ccc(Cl)cc2)C3)c1,83.3,.
CN1CCN(C(CNC(=O)NCc2ccccc2)c2ccc3c(c2)CCCN3C)CC1 (centres undefined),.,.
COc1ccc(C2CC(c3ccccc3Cl)=NN2C(=O)CN(C)C(C)=O)cc1 (centres undefined),95.7,.
Cc1n[nH]c(C)c1Sc1ccccc1N=Cc1cc(Cl)ccc1O,.,.
CCN(CC)C(=O)Sc1cccc2cccnc12,.,.
COc1ccccc1NC(=O)CN1CCC2(CC1)N=C(c1cccc(Cl)c1)C(=O)N2,97.0,.
COc1cccc(C(=O)NCc2[nH]nc3ccccc23)c1,52,.
COc1ccccc1C=C1Oc2c(ccc3c2CN(CCN2CCOCC2)CO3)C1=O,57,.
O=C(NCc1cccc(F)c1)N1CC2CC(NS(=O)(=O)c3ccccc3)C1C2 (centres undefined),.,.
CNC(=O)N1CCCC(c2cccc(C(=O)NCc3ccc(F)cc3)c2)C1 (centres undefined),.,.
CCC(CC)NC(=O)c1ccc2[nH]c3c(c2c1)CN(C(C)=O)CC3,.,.
CCOc1ccccc1NC(=O)c1ccccc1Cl,.,.
Cc1ccc(Cn2c(CN3CCC(C(=O)NCc4ccco4)CC3)cc3ccccc32)cc1,.,.
COc1ccc(-c2csc3c(=O)n(Cc4ccncc4)cnc23)cc1,.,.
Cc1cc(C)cc(NCc2cc3c(cc2[N+](=O)[O-])OCO3)c1,68,.
SMILES,mHTT CaM bind,Pf apPOL inh
CCc1nnc(NC(=O)CSc2nc3c(c(=O)n2-c2ccc(Cl)cc2)SCC3)s1,.,.
COc1ccccc1C1Nc2ccccc2NC2=C1C(=O)CC(c1ccc(Cl)cc1)C2 (centres undefined),.,.
CCCN1CCC(=O)N([C@H](CSc2ccccc2)c2ccccc2)CC1,.,.
CC1=NN(c2cc(Cl)cc(Cl)c2)C(=O)/C1=C/c1cccn1-c1ccc(S(N)(=O)=O)cc1,52,.
COc1ccccc1C1=NN(C(=O)CN2CCC(C)CC2)C(c2cccc(F)c2)C1 (centres undefined),.,.
NC(=NOC(=O)C=Cc1csc([N+](=O)[O-])c1)c1cc(C(F)(F)F)cc(C(F)(F)F)c1,/,.
Cc1c(C)n(CC(O)CNc2ccc(I)cc2)c2ccccc12 (centres undefined),99,.
COc1ccccc1N1CCN(C(=O)c2sc3cccc(F)c3c2OC)CC1,78,.
NS(=O)(=O)c1ccc(-n2cccc2/C=N/n2cnnc2)cc1,.,/
CC1CCN(C(=O)COc2coc(CN3CCN(c4ccc(F)cc4)CC3)cc2=O)CC1,.,.
CCCN1CCC(=O)N([C@H](CSc2ccc(C)cc2)c2ccccc2)CC1,.,.
O=C1S/C(=C\c2ccc(F)cc2)C(=O)N1CNc1ccc(Br)cc1,.,.
CCNC(=O)N1CCCC(c2cccc(C(=O)NC3CCCCCC3)c2)C1 (centres undefined),.,.
COCCn1cc2c3c(cccc31)CN(C(=O)c1ccccn1)CC2,.,.
O=C(c1ccc2[nH]ccc2c1)N1CCc2nc3cc(-c4ccccc4Cl)[nH]n3c(=O)c2C1,96,.
COc1ccc(C(=O)Nc2ccc3c(c2)C(=O)N(C)C3=O)c(OC)c1,.,.
Cc1cccc(N=Cc2cc(Cl)cc([N+](=O)[O-])c2O)c1,.,.
CCCn1cc2c3c(cccc31)CN(C(=O)c1cccc(F)c1)CC2,66,.
COc1cccc(C2=NC(C)(C)NC(c3cc(Br)ccc3O)C2)c1 (centres undefined),100,.
COc1cccc(-c2csc3nc(CN4CCN(C)CC4)[nH]c(=O)c23)c1,.,.
Cc1ccc(-c2csc(=Nc3ccccc3)n2CCO)cc1,52,.
Cc1ccccc1OCc1nnc(SCC(=O)N2CCCC2)n1Cc1ccccc1,.,.
CC1CCCCN1c1nc(-c2ccccc2O)nc2ccccc12 (centres undefined),.,.
O=C1C(Nc2ccccc2)=C(NS(=O)(=O)c2ccccc2)C(=O)c2ccccc21,.,.
CSc1ccc(CC(=O)Nc2nc3c(F)cc(F)cc3s2)cc1,.,.
OC(COCCC12CC3CC(CC(C3)C1)C2)CN1CCN(c2ccccc2)CC1 (centres undefined),54.6,.
CC1(C)CC(=O)C2=C(C1)N(c1cccc(C(F)(F)F)c1)C(N)=C(C#N)C2c1ccsc1 (centres undefined),.,.
O=C1NC(c2ccccc2F)C(=C(O)c2ccc(Br)cc2)C1=O (centres undefined),.,.
